The list is not random: actives were taken first. Their share in the collection is about 2.7%.
ALOX12 inh = inhibitors of human 12S-lipoxygenase ALOX12; P18054; purified 12hLO, xylenol orange hydroperoxide absorbance; Potency, µM (top dose mostly 108 µM), inactives show at the top dose activity change, negative = inhibition, usual class: inhibitors; hit rate 1.1% among 580,000; AID 1671190; also: potency is read from the fitted curve at half-maximal effect; % is scaled to controls: 0 for no effect and ±100 for the full control effect
Target sequence (P18054 whole entry, looked up): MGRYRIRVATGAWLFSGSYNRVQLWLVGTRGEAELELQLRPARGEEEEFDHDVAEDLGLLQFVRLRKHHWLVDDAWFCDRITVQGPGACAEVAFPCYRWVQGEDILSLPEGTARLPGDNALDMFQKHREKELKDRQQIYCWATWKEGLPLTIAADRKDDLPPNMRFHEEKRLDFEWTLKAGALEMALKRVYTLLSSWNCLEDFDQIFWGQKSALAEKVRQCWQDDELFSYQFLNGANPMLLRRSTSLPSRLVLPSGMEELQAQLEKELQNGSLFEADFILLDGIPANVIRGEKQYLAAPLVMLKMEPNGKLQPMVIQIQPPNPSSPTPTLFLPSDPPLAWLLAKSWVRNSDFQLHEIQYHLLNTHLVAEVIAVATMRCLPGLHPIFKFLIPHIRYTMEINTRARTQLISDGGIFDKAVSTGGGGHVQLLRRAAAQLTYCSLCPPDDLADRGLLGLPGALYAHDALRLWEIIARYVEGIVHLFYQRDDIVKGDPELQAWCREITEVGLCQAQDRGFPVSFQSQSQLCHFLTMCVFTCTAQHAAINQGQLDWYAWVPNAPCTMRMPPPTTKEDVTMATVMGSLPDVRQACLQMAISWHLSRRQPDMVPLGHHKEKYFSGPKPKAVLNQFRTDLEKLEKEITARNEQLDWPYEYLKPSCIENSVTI
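Purified human 12hLO at 150 nM in 25 mM Hepes, 0.01% Triton X-100, pH 7.0, preincubated 15 min at room temperature with compound. Reaction started with 40 uM arachidonic acid, 30 min at room temperature. Hydroperoxide measured by Fe-xylenol orange, 573/405 nm absorbance ratio.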
A549 tox = kills or reduces viability of A549 cells in Nrf2 counter-screen; A549 ARE-Fluc cells, CellTiter-Fluor viability, 18-24 h; Potency, µM (highest dose often 46 µM), for the others: at the top dose activity change, negative = cytotoxicity, actives largely listed as inhibitors; hit rate 0.16% among 390,000; also: potency is read from the fitted curve at half-maximal effect; % is scaled to controls: 0 for no effect and ±100 for the full control effect
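A549 ARE-Fluc cells in 5% FBS OPTI-MEM, 5000 cells/well, rested 2 h then exposed to compounds in concentration-response for 18-24 h at 37 °C. Viability by CellTiter-Fluor fluorescence (Ex 405/Em 525) after 30 min; luciferase luminescence (BugLite, 15 min, RT) read afterwards.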
Nrf2 activator = activators of Nrf2 (ARE) signaling; AID 624171; AREc32 ARE-luciferase reporter (MCF7-derived line), luminescence, 24 h; hit rate 0.31% among 410,000; Potency, µM (series often up to 46.1 µM), for the others: at the highest dose activation, most hits filed as activators; also: potency is read from the fitted curve at half-maximal effect; % of control where 0% means no effect; nearly all actives have a fitted effect of over 65% in size
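Reporter line AREc32 (ARE-Fluc), seeded overnight in OPTI-MEM with 5% FBS; compound pin-transferred, 24 hr at 37 deg C, 5% CO2; luminescent read-out.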
Nrf2 block = inhibitors of Nrf2 signaling; A549 ARE-Fluc reporter, luciferase luminescence, 18-24 h; Potency, µM (doses to about 46 µM), without a hit: top-dose activity change, negative = inhibition, usual class: inhibitors; hit rate 2.1% among 360,000; AID 504444; also: potency is read from the fitted curve at half-maximal effect; % is scaled to controls: 0 for no effect and ±100 for the full control effect; nearly all actives have a fitted effect of over 60% in size
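Nrf2 activity is the BugLite luminescence, read 15 min after reagent at room temperature, following CellTiter-Fluor cytotoxicity readout (30 min, 37C). Compound titrations were applied for 18-24 h to 5000 A549 ARE_Fluc cells/well in 5% FBS OPTI-MEM.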
LDHA block = LDHA (human) enzyme inhibition | P00338 | purified LDHA, NADH/diaphorase-resazurin fluorescence; active compounds read low | activity change, % (values are at about 110 or 230 µM) | hit rate 0.15% among 480,000 | AID 1347041; in the data active = activity change below about -30%; inconclusive = mostly about -25% to -30%;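 also: plate controls were DMSO wells for no effect and wells without enzyme for full effect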
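Resorufin fluorescence (ex540/em590), read at 0 and 20 min after diaphorase/resazurin addition, reports the NADH left after a 5 min room-temperature reaction of 2 nM human LDH5 with 0.06 mM NADH and 0.2 mM pyruvate.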
ERG-DNA inh = ERG Ets/DNA interaction inhibition | P11308 | Potency, µM (series often up to 76.9 µM), for the others: top-dose FP activity, negative = inhibition, usual class: inhibitors | fluorescence polarization, His-ERG Ets domain / labelled DNA | hit rate 0.028% among 370,000; active = well fitted inhibition curve with a large enough effect in the polarisation, with a control signal flat; inconclusive = small, poorly fitted or top-dose-only effect, or effect the other way, or a change in a side signal; inactive = no such curve, though single readings can be large or run the other way; the % refers to the polarisation;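 also: polarization taken with two DNA probes labelled with fluorescein and Texas red; potency is read from the fitted curve at half-maximal effect; % of control where 0% means no effect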
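His-tagged ERG Ets domain (1 uM in the protein solution; 300mM KCl, 50mM Tris-HCl, 1mM EDTA, 1mM DTT, pH 7.5) received compound, then a probe mix of 5 nM fluorescein-DNA and 100nM Texas-615-DNA. Fluorescence polarization was read for both dyes.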
Active calls of the source: *; ? = inconclusive; nt = no result shown; ! = not confirmed by another sample; [ ] = another dose, or the depositor's remark. Unless noted, calls follow the shape of the dose curve; as a rule, active = well fitted curve in the direction sought with a large enough effect; inconclusive = small, poorly fitted or top-dose-only effect, or another doubt; inactive = no such curve, though single readings can be large; an effect the other way counts as inactive or inconclusive.

SMILES	ALOX12 inh	A549 tox	Nrf2 activator	Nrf2 block	LDHA block	ERG-DNA inh
CC1Cc2ccccc2N1C(=O)c1ccc(N2CCCC2)c([N+](=O)[O-])c1 (stereo not given)	-1%	?	3%	18µM*	0	-13%
O=C(Nc1ccn(-c2ccccc2)n1)c1ccc(Cl)cc1	-11%	5%	4%	-4%	9	2%
N#Cc1c(NCc2ccncc2)nc(-c2ccccc2)c2c1CCCC2	8%	nt	nt	nt	2	nt
O=C(Nc1ccc2c(c1)OCO2)c1ccccn1	5.6µM*	-1%	-1%	?	1	-1%
CC(C)(C)NC(=O)CSc1nc2ccc(NC(=O)CSc3nnc(N)s3)cc2s1	?	-5%	-1%	21µM*	-8	-7%
CCCn1c(=O)[nH]c(=O)c2c1nc(-c1ccc(OC)c(O)c1)n2CCN1CCOCC1	?	nt	nt	nt	-5	nt
COc1cc2c(cc1NC(=O)c1cccc([N+](=O)[O-])c1)oc1ccccc12	84%	18µM*	9%	16µM*	-6	-5%
CC(=O)c1c(N2CCN(Cc3ccccc3)CC2)nc(=S)n(Cc2ccccc2)c1C	-13%	?	1%	21µM*	2	nt
CC(=O)N1CC2(CCN(Cc3ccc(Cl)cc3)C2)Cc2ccccc21 (stereo not given)	40µM*	nt	nt	nt	nt	nt
COc1ccccc1NC(=O)c1ccc(S(=O)(=O)N2CCC(C)CC2)cc1	-2%	0%	-1%	8.2µM*	0	2%
COC(=O)[C@@H]1Cc2ncn(C)c2CN1S(=O)(=O)c1ccc(F)cc1	56µM*	nt	nt	nt	nt	nt
c1ccc(-c2nn3c(Cn4cnc5ccccc54)nnc3s2)cc1	7.1µM*!	2%	-1%	0%	-7	9%
Cc1cn([C@@H](CCCCNC(=O)OC(C)(C)C)C(=O)NCCCCCCCCCCC(=O)N2CCN(C(=O)OC(C)(C)C)CC2)nn1	nt	16µM*	-1%	10µM*	0	8%
CC1C/C(=N/NC(=S)Nc2ccc(SC(F)F)cc2)CC(C)(C)C1 (stereo not given)	28µM*	nt	nt	nt	1	nt
COc1ccc(OCC(=O)N2CCN(C(=O)c3ccc(OC)c(OC)c3)CC2)cc1	-18%	6%	0%	16%	-1	-10%
COC1=C(OC)C(=O)C(Sc2ccc3ccccc3c2)=CC1=O	2µM*	0%	?	5%	43	-1%
Cc1ccc(C(=O)N2CCC(c3nn(-c4ccc(Cl)cc4)c(=O)[nH]3)CC2)cc1	25µM*	nt	nt	nt	nt	nt
O=C1NC2(CCN(CC3CCCC3)CC2)Oc2ccccc21	25µM*	nt	nt	nt	nt	nt
COC(=O)c1ccccc1NC(=O)c1ncoc1-c1ccco1	-20%	5%	1.1µM*	nt	-6	-3%
CCc1cccc(NC(=O)COC(=O)c2ccc(C3Nc4ccccc4S(=O)(=O)N3)cc2)c1 (stereo not given)	-13%	nt	nt	nt	-3	nt
CCOc1ccc(/C=C/c2nc(C#N)c(N3CCN(C)CC3)o2)cc1	?	nt	nt	nt	-6	nt
Cc1cccc(NC(=O)N2CCC(C(=O)c3ccc(F)cc3)CC2)c1	-10%	-10%	3%	?	0	10%
Cc1oc(-c2ccc(C(=O)NCc3cccnc3)cc2)nc1CS(=O)(=O)c1ccccc1	-17%	nt	nt	nt	7	nt
Cc1ccc(S(=O)(=O)CCC(=O)N2CCN(c3ccc([N+](=O)[O-])cc3)CC2)cc1	-17%	-5%	2%	21µM*	-2	1%
Cc1ccccc1OCC(O)Cn1c(Br)nc2c1c(=O)n(C)c(=O)n2C (stereo not given)	-9%	-2%	3%	-10%	-7	7%
SMILES	ALOX12 inh	A549 tox	Nrf2 activator	Nrf2 block	LDHA block	ERG-DNA inh
CCOc1ccc(-c2nc(C#N)c(N3CCN(C(=O)c4cccs4)CC3)o2)cc1	2%	nt	nt	nt	-1	nt
CC(=O)Nc1cccc(S(=O)(=O)N2CCN(S(=O)(=O)c3ccc4c(c3)OCCO4)CC2)c1	nt	-2%	nt	?	-7	nt
Cc1ccc(C(=O)[C@@H]2[C@@H]3CCCN3[C@]3(C(=O)Nc4c(Cl)cccc43)[C@@]23C(=O)Nc2ccccc23)cc1	?	nt	nt	nt	1	nt
O=C(CSc1cn(CC(=O)N2CCCC2)c2ccccc12)Nc1ccc(C(F)(F)F)cc1	?	nt	nt	nt	-24	nt
O=C1C(Nc2ccc(O)cc2)=C/C(=N/S(=O)(=O)c2cccs2)c2ccccc21	?	?	-3%	?	42	-8%
Cc1ccc(NC(=O)c2ncoc2-c2cccc(Cl)c2)c(C)c1	-16%	nt	nt	nt	1	nt
Nc1nccnc1C(=O)NCCNc1ncc(C(F)(F)F)cc1Cl	13%	nt	nt	nt	4	nt
O=C(CNc1cccc(C(F)(F)F)c1)Nc1cccc(S(=O)(=O)N2CCCC2)c1	14%	-23%	0%	?	-3	6%
Fc1cccc(-c2cc3nc4c(c(N5CCC6(CC5)OCCO6)n3n2)CCCC4)c1	-8%	-4%	16%	14%	-1	nt
COc1ccccc1NC(=O)CC1C(=O)Nc2ccccc2N1C(=O)c1ccc(C)cc1 (stereo not given)	?	nt	nt	nt	2	nt
CCCCOc1ccc(/C=C/C(=O)Nc2ccc([N+](=O)[O-])cc2C)cc1	-1%	0%	0%	?	1	-6%
CN1CCN(C(=O)CCCN2C(=O)/C(=C/c3cccc(Br)c3)SC2=S)CC1	?	?	13µM*	?	15	21%
CCc1c(C)sc2nc(NC(CC)CO)n3nc(-c4ccco4)nc3c12 (stereo not given)	-17%	nt	nt	nt	-3	nt
Cc1ccccc1NC(=O)C1CCCN(c2cnc3ccccc3n2)C1 (stereo not given)	?	nt	nt	nt	4	nt
O=C1C=C(c2c(O)ccc3ccccc23)c2ccccc2C1=O	45µM*	-10%	-3%	-1%	45	nt
O=C(/C=C/c1ccc(O)c(O)c1)c1ccc(O)cc1O	8.9µM*	nt	nt	nt	nt	nt
CCN(CC)c1nc(C#N)nc(N2CCOCC2)n1	nt	-3%	nt	23µM*	-6	nt
CCOC(=O)/C=C1/N(C)c2ccccc2C1(C)C	17%	4%	0%	20%	-4	1%
CN1CCN(C(C(=O)O)c2cn(C)c3cc(C(=O)O)ccc23)CC1 (stereo not given)	?	nt	nt	nt	6	nt
CC(=O)NC(=S)Nc1cc(C(F)(F)F)ccc1N1CCOCC1	-13%	3%	4%	26µM*	0	-2%
O=C(C[C@H]1C[C@H](C(=O)N2CCCCC2)[C@@]2(CCc3ccccc3)c3[nH]c4ccc(Cl)cc4c3CCN2C1=O)NCCc1ccccn1	nt	?	0%	21µM*	-6	-3%
COc1cccc(/C=N/NC(N)=S)c1OCc1ccccc1Cl	28µM*	-3%	2%	?	-9	-4%
O=C(N[C@H]1CC[C@@]23CCCN2C(=O)CCC[C@H]3[C@H]1Cc1ccccc1)c1cccc(Cl)c1	2%	nt	nt	nt	nt	nt

Assay outcomes as filed in PubChem.
